Here are results for 40 compounds from PubChem BioAssay (NCI).

Compounds without any hit were thinned out: in the full panel of roughly 83,000, 20% have a hit.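 Assay: single dose, 48 h. Readout: percent growth (0 = no net growth; negative = cell death). Active: <10.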 Values without a mark were called inactive. Calls of active or inactive are those of the source.

The assay has as its system SK-MEL-5 melanoma. The assay can be described thus: NCI-60 one-dose screen, 48 h (100 = growth as untreated, 0 = no growth, -100 = all killed). The following applies: 10 µM. How it is done: Growth inhibition of the SK-MEL-5 human tumor cell line is measured as a screen for anti-cancer activity. Cells are grown in 96 well plates and exposed to the test compound for 48 hours. Compounds are tested at a single concentration, which is 10^-5 M for most compounds. The reported endpoint is percent growth (GI% or GIPRCNT), where numbers from 0 - 100% represent growth inhibition, and numbers from -100% - 0 represent cell death. For example, a value of 40 represents 60% growth inhibition. A value of 0 means no net growth occurred over the course of the experiment. A value of -40 indicates 40% of cells at the beginning of the experiment died by the end of the experiment. A value of -100 means all cells are dead at the end of the experiment.
NCI-60 Human Tumor Cell Lines Screen was performed using the standard one-dose NCI protocol, which is described in more detail at https://dtp.cancer.gov/discovery_development/nci-60/default.htm.
Compounds with GIPRCNT values below 10 were considered active. Activity score was based on GIPRCNT using the following formula: […]
Score is 0 for GIPRCNT values of 100 or above, 50 for GIPRCNT values of 0, and 100 for GIPRCNT values of -100.
Turning to `O=C(c1ccc(O)cc1)C1[C@H](c2ccccc2Br)[C@@H](c2ccccc2)NC12C(=O)Nc1ccc(Cl)cc12` (stereo not given in full), the growth is -33% (active).
Turning to `O=c1oc2ccccc2cc1-c1csc(N=Nc2c(O)[nH]c3ccc(Br)cc23)n1`, the growth was 98.1%.
On to `COc1ccc(-c2ccc(/C=N/NC(=O)c3[nH]c4ccc(Br)cc4c3-c3ccccc3)s2)cc1`, for which the growth was 106%.
With `CN1CCN(Cc2ccc(NC(=O)c3cncc(C#Cc4cnc5ccc(N[C@@H]6CCOC6)nn45)c3)cc2C(F)(F)F)CC1`, the growth is -100% (active).
Next, `CC1=C2C(=C[C@@](C)(CO)[C@@H]2O)/C(=N\N)[C@](C)(O)C12CC2`: -61.1% (active).
In the case of `N#C/C(=C\c1ccc(N(c2ccccc2)c2ccccc2)cc1)C(N)=O`, the growth is 31.2%.
With `CCN1CCN(Cc2ccc(NC(=O)c3cccc(-n4cc(-c5ccc(NC(C)=O)nc5)nn4)c3)cc2C(F)(F)F)CC1`, the growth was 87.3%.
For `Nc1nc(-c2ccccc2)cs1`, the growth is 59.1%.
Take `CN(C)c1cccc2c(S(=O)(=O)Nc3cccc(-c4csc(NC(=O)CCCCCN5CCN(c6cc7c(cc6F)C(=O)N(C6CCC(=O)NC6=O)C7=O)CC5)n4)c3)cccc12` (stereo not given): the growth is 60.2%.
Regarding `COc1cc(/C=C/C(=O)c2ccc(C(F)(F)F)cc2)ccc1Oc1nc(Nc2ccc(F)cc2)nc(N(C)C)n1`, the growth was 61.7%.
In the case of `COc1ccc(Nc2nc(N)n(Cc3cccc(Br)c3)n2)cc1`, the growth is -93.3% (active).
Turning to `COc1cc(/C=N/NC(=O)c2ccc3nc(-c4ccc(Cl)cc4)[nH]c3c2)cc(OC)c1OC`, the growth was -82.6% (active).
As for `Cc1ccc(-c2ccc(SCC(=O)Nc3ccc(S(N)(=O)=O)cc3Br)nn2)cc1`, the growth is 68.4%.
For `CC(=O)Nc1ccc(-c2cn(-c3cccc(C(=O)Nc4cccc(OC(F)(F)F)c4)c3)nn2)cn1`, the growth is 97%.
Regarding `C=C(c1ccc(OC)c(N)c1)c1cc(C)nc2ccccc12`, the growth was -55% (active).
For the compound `CCOC(=O)N/C(=C1/OCCN1C)[P+](c1ccccc1)(c1ccccc1)c1ccccc1`, the growth is 82.8%.
`COc1cccc(/C=N/NC(=O)c2ccc3nc(-c4ccc(Cl)cc4)[nH]c3c2)c1O`: the growth was -98% (active).
On to `CC(=O)Nc1ccc(-c2cn(-c3cccc(C(=O)Nc4ccc(Cl)c(C(F)(F)F)c4)c3)nn2)cn1`, for which the growth is 38.5%.
On to `Cc1ccc(NCC(=O)Nn2c(COc3ccccc3)nc3ccccc3c2=O)cc1`, for which the growth was 85.9%.
The same measure for `CCCCCc1ccc(S(=O)(=O)Nc2cc(-c3csc(N(C)C(C)=O)n3)ccc2N2CCN(C)CC2)cc1`: -6.97% (active).
The same measure for `CCCn1c(O)c(N=Nc2nc(-c3cc4ccccc4oc3=O)cs2)c2cc(Br)ccc21`: 95.5%.
Next, `CN1C(=O)N(C)C2SC(N/N=C/c3ccccc3F)=NC21` (stereo not given): 57.9%; `O/N=C(\CSc1nnc(-c2c[nH]c3ccccc23)n1-c1ccccc1)c1ccc(Cl)cc1`: 21.2%; `O=C(Nc1ccccc1)Nc1nc2ccccc2s1`: 61.1%.
Take `O=C1NC(=NC23CC4CC(CC(C4)C2)C3)N/C1=C\c1ccc2ncsc2c1`: the growth was 2.01% (active).
Take `O=C(NO)c1ccc(Cn2ccc3c(NCc4ccccc4)ncnc32)cc1`: the growth is -75% (active).
`Cc1cc(C)nc(SCC(=O)Nc2ccc(S(N)(=O)=O)cc2)n1`: the growth is 97.2%.
With `S=c1nc(-c2ccccc2)cc(-c2cc3ccccc3nc2Cl)[nH]1`, the growth is 32.1%.
Take `O=C(/C=C/Nc1ccc(F)cc1F)c1ccc2c(c1)Nc1ccccc1S2`: the growth is 76.1%.
Turning to `CCN1CCN(c2ccc(NC(=O)Nc3ccc(-c4cc(C(=O)NC)c5ncccc5n4)cc3)cc2C(F)(F)F)CC1`, the growth was -100% (active).
For the compound `NS(=O)(=O)c1ccc(NC(=O)CSc2ccc(-c3ccc(Cl)cc3)nn2)c(Br)c1`, the growth is 68.8%.
For the compound `C/C(=N\N=C\c1ccc(Cl)c([N+](=O)[O-])c1)c1ccc2c(c1)Nc1ccccc1S2`, the growth was 38.8%.
As to `CC(=O)Nc1ccc(-c2cn(-c3cccc(C(=O)Nc4cc(C(F)(F)F)cc(C(F)(F)F)c4)c3)nn2)cn1`, the growth was -38.9% (active).
Consider `Cc1ccc(C(=O)N/C(=C2/OCCN2C)[P+](c2ccccc2)(c2ccccc2)c2ccccc2)cc1`, for which the growth was 72.2%.
Next, `OCc1[nH]nc2cc(Nc3ncc4ccc(Br)c(OC5CCC(O)CC5)c4n3)ccc12` (stereo not given): -99.1% (active); `COc1ccc(CN2[C@H](C(=O)NCCCCCCC(=O)NO)Cc3c([nH]c4ccccc34)[C@H]2C2CC2)cc1`: -88% (active); `O=C(NC(=S)N1CCN(c2ncnc3c2cnn3-c2ccccc2)CC1)c1ccc(Cl)cc1`: 76.3%.
`COc1cnc2c(c1)C(=O)c1c-2n(CCCNCCO)c(=O)c2cc(OC)c(OC)cc12`: the growth was 12%.
Consider `O=C(c1ccc(O)cc1)C1[C@H](c2ccc(Br)cc2)[C@@H](c2ccccc2)NC12C(=O)Nc1ccc(Br)cc12` (stereo not given in full), for which the growth was -76.7% (active).
Next, `Cc1ccc(-c2nc(Nc3ccc(S(N)(=O)=O)cc3)c3ccccc3n2)cc1`: 74.4%.
